Test [1] addresses Ubiquitin carboxyl-terminal hydrolase 1 (Homo sapiens) (UniProt O94782). The experiment in a line: Inhibitors of USP1/UAF1: Pilot qHTS (AID 504865). Note: nearly all actives have a fitted effect of over 35% in size. Note: potency is the fitted concentration of half-maximal effect. A digest of the protocol:
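Deubiquitinase activity followed as kinetic rhodamine fluorescence release from 150 nM Ub-Rho. 1 nM USP1/UAF1 with compound, after 15 min room-temperature preincubation, in HEPES pH 7.8 buffer containing TCEP, EDTA, BSA and Tween-20.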
A general note: qHTS replaces the single test concentration by a dilution series.

Test [2] can be described thus: Nrf2 qHTS screen for inhibitors: Validation (AID 493153; active = well fitted inhibition curve with a large enough effect in the main read-out, with a control signal flat, not every such curve was filed as active). As to conditions: Potency: luciferase luminescence; viability change: measured here: cytotoxicity max response. A digest of the protocol:
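A549 cells carrying an ARE-driven firefly luciferase reporter, in 5% FBS OPTI-MEM, were treated with compounds in concentration-response for 18-24 h at 37°C. Viability was read by CellTiter-Fluor fluorescence, then Nrf2 activity by luciferase luminescence.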

Test [3] is described as follows: qHTS for Inhibitors of Cell Surface uPA Generation: Validation Assay (AID 493164).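 Note: RAW 264.7 macrophage cells exposed to compound for 18 h.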 A digest of the protocol:
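RAW 264.7, 4000 cells/well, o/n plating; cpd 7-pt 1:5 dilution 2.45 nM–38.3 uM final; 18 h, 37 C/5% CO2; ATP-Lite, 5 s luminescence exposure.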

Test [4] concerns the target Peptidyl-prolyl cis-trans isomerase NIMA-interacting 1 (Homo sapiens) (UniProt Q13526). The experiment in a line: qHTS Validation Assay to Find Inhibitors of Pin1 (AID 504536; active = well fitted inhibition curve with a large enough effect in the polarisation, with a control signal flat, not every such curve was filed as active; the % refers to the polarisation). A digest of the protocol:
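Fluorescence polarization competition: compounds (titration) displace HiFluor-488-labeled Pin1-1b peptide from Pin1 (0.3 uM final) in pH 7.5 HEPES buffer with DTT, 10 min at room temperature; %Activity normalized to no-enzyme wells, curves fitted.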

For test [5], the target named is Phosphoglycerate kinase, glycosomal (Trypanosoma brucei brucei) (UniProt P07378). The experiment in a line: qHTS Validation Assay to Find Inhibitors of Phosphoglycerate Kinase (AID 504547). A digest of the protocol: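 PGK activity was coupled to GAPDH (100nM final), which generates the unstable substrate 1,3-bisphosphoglycerate in-well. Reactions ran 60 minutes at room temperature in 100mM TEA pH 7.6, 5mM MgCl2, 0.01% Tween-20, then Kinase-Glo Plus luminescence was read.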

Test [6] addresses phosphoglycerate mutase (Leishmania major) (UniProt Q4Q090). The experiment in a line: qHTS Validation Assay to Find Inhibitors of Phosphoglycerate Mutase (AID 504548).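 Note: end-point luminescence from Kinase-GloPlus after the PGAM reaction; series mostly up to about 58 µM.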 A digest of the protocol:
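L. major PGAM (1.25nM final) was added to substrate buffer and pinned compound, incubated 45 minutes at room temperature, then Kinase-GloPlus added; luminescence read after 10 minutes. Buffer: 100 mM TEA pH 7.6, 5 mM MgCl2, 0.01% Tween-20.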

Test [7] can be described thus: qHTS for Inhibitors of ATXN expression: Validation of Cytotoxic Assay (AID 588349). A digest of the protocol:
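HEK293 cells were dosed with titrated compounds for 72 hr at 37 degrees C. Viability was read by CellTiter Glo luminescence, with intracellular ATP as the marker of cell survival.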

Inconclusive results are not listed. Where a call stands in place of a potency, no number is given. The source made the active and inactive calls. Unless noted, calls come from the whole dose curve; as a rule, active = well fitted curve in the direction sought with a large enough effect; inconclusive = small, poorly fitted or top-dose-only effect, or another doubt; inactive = no such curve, though single readings can be large; an effect the other way counts as inactive or inconclusive.

Sequence of phosphoglycerate mutase (Leishmania major) (Q4Q090 1-553): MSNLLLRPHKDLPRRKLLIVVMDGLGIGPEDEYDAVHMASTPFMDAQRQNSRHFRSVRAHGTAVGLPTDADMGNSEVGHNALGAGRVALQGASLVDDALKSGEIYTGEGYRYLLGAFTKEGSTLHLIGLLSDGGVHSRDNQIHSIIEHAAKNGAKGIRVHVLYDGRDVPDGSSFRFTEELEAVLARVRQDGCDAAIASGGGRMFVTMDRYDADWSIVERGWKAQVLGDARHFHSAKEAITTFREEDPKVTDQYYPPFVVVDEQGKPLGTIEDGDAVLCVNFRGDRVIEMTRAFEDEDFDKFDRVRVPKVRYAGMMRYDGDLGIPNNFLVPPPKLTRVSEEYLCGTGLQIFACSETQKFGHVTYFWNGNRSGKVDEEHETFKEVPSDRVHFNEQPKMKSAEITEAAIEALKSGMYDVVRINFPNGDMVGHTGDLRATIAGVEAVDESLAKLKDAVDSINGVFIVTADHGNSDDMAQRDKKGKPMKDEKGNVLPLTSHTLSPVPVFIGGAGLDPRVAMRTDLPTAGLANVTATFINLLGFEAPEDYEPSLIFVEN
Sequence of Phosphoglycerate kinase, glycosomal (Trypanosoma brucei brucei) (P07378 whole entry, looked up): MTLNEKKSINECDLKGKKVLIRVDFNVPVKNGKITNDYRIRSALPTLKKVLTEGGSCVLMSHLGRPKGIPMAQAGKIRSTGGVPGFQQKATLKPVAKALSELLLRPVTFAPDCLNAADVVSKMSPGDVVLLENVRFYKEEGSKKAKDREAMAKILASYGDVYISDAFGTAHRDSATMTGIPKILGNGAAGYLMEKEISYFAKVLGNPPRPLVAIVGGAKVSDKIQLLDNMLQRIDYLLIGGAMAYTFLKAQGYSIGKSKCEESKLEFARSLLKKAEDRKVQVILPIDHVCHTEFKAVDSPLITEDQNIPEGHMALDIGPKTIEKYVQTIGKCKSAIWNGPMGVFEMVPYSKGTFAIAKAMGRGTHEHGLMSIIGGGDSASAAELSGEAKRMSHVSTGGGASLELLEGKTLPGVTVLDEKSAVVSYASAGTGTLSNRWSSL
Sequence of Peptidyl-prolyl cis-trans isomerase NIMA-interacting 1 (Homo sapiens) (Q13526 whole entry, looked up): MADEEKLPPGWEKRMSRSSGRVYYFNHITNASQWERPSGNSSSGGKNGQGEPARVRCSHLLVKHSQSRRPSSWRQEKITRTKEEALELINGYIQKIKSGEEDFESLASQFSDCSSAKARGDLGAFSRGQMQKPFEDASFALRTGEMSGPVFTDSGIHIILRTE
Sequence of Ubiquitin carboxyl-terminal hydrolase 1 (Homo sapiens) (O94782 whole entry, looked up): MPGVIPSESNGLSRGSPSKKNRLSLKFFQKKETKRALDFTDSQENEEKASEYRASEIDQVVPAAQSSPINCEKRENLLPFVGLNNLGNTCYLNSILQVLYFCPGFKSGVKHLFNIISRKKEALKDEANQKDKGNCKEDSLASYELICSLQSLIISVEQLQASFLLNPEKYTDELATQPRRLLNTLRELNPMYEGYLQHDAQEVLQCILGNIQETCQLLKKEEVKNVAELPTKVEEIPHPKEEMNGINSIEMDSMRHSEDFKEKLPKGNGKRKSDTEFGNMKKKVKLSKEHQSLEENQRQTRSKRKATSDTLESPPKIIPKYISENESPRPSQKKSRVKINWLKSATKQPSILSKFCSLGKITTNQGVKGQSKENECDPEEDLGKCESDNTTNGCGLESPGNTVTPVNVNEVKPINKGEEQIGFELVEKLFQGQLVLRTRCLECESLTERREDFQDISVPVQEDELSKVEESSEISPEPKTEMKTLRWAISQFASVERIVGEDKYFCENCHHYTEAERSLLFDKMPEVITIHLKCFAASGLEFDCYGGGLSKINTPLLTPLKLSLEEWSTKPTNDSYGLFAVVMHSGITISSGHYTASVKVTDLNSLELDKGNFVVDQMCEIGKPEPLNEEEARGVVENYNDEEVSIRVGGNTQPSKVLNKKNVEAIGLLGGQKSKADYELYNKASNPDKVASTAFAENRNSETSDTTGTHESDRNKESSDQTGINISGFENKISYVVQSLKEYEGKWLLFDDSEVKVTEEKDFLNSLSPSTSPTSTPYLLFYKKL

For `NS(=O)(=O)c1cc(C(=O)O)cc(N2CCCC2)c1Oc1ccccc1`, in test [1], the Potency entry is “inactive”.

On to `CCOC(=O)[C@H](CCc1ccccc1)N[C@@H](C)C(=O)N1[C@H](C(=O)O)C[C@H]2CCCC[C@@H]21`, for which the Potency result in test [2] and in test [1] was “inactive” each time. In addition, the viability change in test [2] is -5.88%. For the same molecule, the result in test [3], in test [4], in test [5], in test [6] and in test [7] was inactive.

Consider `Cc1ccccc1OCC(O)CO` (stereo not given), for which, in test [1], the Potency result was “inactive”.

For `c1ccc(-c2nc[nH]c2-c2ccccc2)cc1`, the Potency result in test [1] was “inactive”.

In the case of `CC1(COc2ccc(CC3SC(=O)NC3=O)cc2)CCCCC1` (stereo not given), the Potency in test [1] was 20 µM (active).

Regarding `CN=C(N)NCCC[C@H](N)C(=O)O`, the Potency result in test [2] and in test [1] was “inactive” throughout. In test [2], the viability change came out at 2.51%. In addition, the outcome in test [3], in test [4], in test [5], in test [6] and in test [7] was inactive.

`O=C(O)Cc1csc(-c2ccc(Cl)cc2)n1`: the Potency result in test [1] was “inactive”.

Take `CCN(CC)CCNC(=O)c1cc(Br)c(N)cc1OC`: the Potency result in test [1] was “inactive”.

In the case of `Cc1cccc(C)c1NC(=O)CN1CCCC1`, the Potency result in test [1] was “inactive”.

With `Cc1ccc(S(=O)(=O)NC(=O)NC2CCCC2)cc1`, in test [1], the Potency result is “inactive”.

Turning to `NC(=O)c1ccccc1O`, the Potency entry in test [1] was “inactive”.

Regarding `Cc1ccc2c(Br)cc(Br)c(O)c2n1`, in test [1], the Potency entry is “inactive”.

On to `CC(C)(C)NC[C@H](O)COc1nsnc1N1CCOCC1`, for which the Potency entry in test [2] and in test [1] was “inactive” throughout. For the same molecule, in test [2], the viability change amounted to 2.77%. Further, the result in test [3], in test [4], in test [5], in test [6] and in test [7] was inactive.

Turning to `O=C(Nc1cccc(C2=NCCN2)c1)Nc1cccc(C2=NCCN2)c1`, the Potency entry in test [1] was “inactive”.

For the molecule `CC(=O)NCCCCCC(=O)O`, the Potency result in test [1] is “inactive”.

Regarding `CNCCc1ccccn1`, the Potency result in test [1] was “inactive”.

`CC(=O)O[C@H]1C[C@@H]2CC[C@@H]3[C@H](CC[C@@]4(C)[C@H]3C[C@H]([N+]3(C)CCCCC3)[C@@H]4OC(C)=O)[C@@]2(C)C[C@@H]1N1CCCCC1`: the Potency result in test [1] was “inactive”.

Regarding `OC1C(O)C(O)C(O)C(O)C1O` (stereo not given), the Potency result in test [1] was “inactive”.

For the molecule `COc1cc(C)nc(-n2nc(C)cc2OC)n1`, in test [1], the Potency result was “inactive”.

For `OCCOCCN1CCN(C2=Nc3ccccc3Sc3ccccc32)CC1`, in test [1], the Potency entry is “inactive”.

Take `COc1ccc(/C=N/NC(=O)c2ccncc2)cc1OC`: in test [1], the Potency entry is “inactive”.

With `COc1ccc(C(=O)c2ccccc2)c(O)c1`, the Potency entry in test [1] is “inactive”.

On to `CCNC(=O)/C=C/c1cccc(Br)c1`, for which the Potency entry in test [1] is “inactive”.

For the molecule `CC[N+](C)(CC)CCOC(=O)C(O)(c1ccccc1)C1CCCCC1` (stereo not given), the Potency result in test [1] is “inactive”.

For the molecule `CCOc1cc(OCC)c(C(=O)CCC(=O)O)cc1OCC`, in test [1], the Potency entry is “inactive”.

Turning to `CC(=O)NO`, the Potency entry in test [1] is “inactive”.

Turning to `Nc1nc(-c2ccccc2)c(Br)c(=O)[nH]1`, the Potency result in test [1] is “inactive”.

`CCN(CC)CCNc1ccc(CO)c2sc3ccccc3c(=O)c12`: the Potency entry in test [1] was “inactive”.

As to `CC(=O)Nc1ccc(CC(=O)O)cc1`, the Potency result in test [1] is “inactive”.

On to `CN1CCc2cccc3c2[C@H]1Cc1ccc(O)c(O)c1-3`, for which, in test [1], the Potency result was “inactive”.

With `O=[N+]([O-])c1cccc(S(=O)(=O)NCCNS(=O)(=O)c2cccc([N+](=O)[O-])c2)c1`, in test [1], the Potency result was “inactive”.

Consider `CCC(Cc1c(I)cc(I)c(N)c1I)C(=O)O` (stereo not given), for which the Potency entry in test [1] was “inactive”.

Consider `CCN(CC)CCOc1ccccc1C(=O)CCc1ccccc1`, for which the Potency result in test [1] was “inactive”.

With `COP(=O)(OC)OC(c1ccc(Cl)cc1)P(=O)(OC)OC` (stereo not given), in test [1], the Potency result is “inactive”.

On to `C#C[C@]1(O)CC[C@H]2[C@@H]3CCc4cc(OC)ccc4[C@H]3CC[C@@]21C`, for which the Potency result in test [1] is “inactive”.

For the molecule `Cc1cccc(C)c1NC(=O)c1ccccc1C(=O)O`, the Potency result in test [1] is “inactive”.

Turning to `O[C@@H](c1cc(C(F)(F)F)nc2c(C(F)(F)F)cccc12)[C@H]1CCCCN1`, the Potency entry in test [1] was “inactive”.

Take `CN1CCC[C@@H]1CCO[C@](C)(c1ccccc1)c1ccc(Cl)cc1`: in test [1], the Potency entry is “inactive”.

Take `O=C(NC1CCN(CCc2c[nH]c3ccccc23)CC1)c1ccccc1`: the Potency entry in test [1] is “inactive”.

`O=C(O)C(Cc1cc(I)c(O)c(I)c1)c1ccccc1` (stereo not given): the Potency result in test [1] was “inactive”.

Take `CN1CCN(c2cc3c(cc2F)c(=O)c(C(=O)O)cn3-c2ccc(F)cc2)CC1`: the Potency entry in test [1] was “inactive”.

Take `CO[C@]12C[C@@H](COC(=O)c3cncc(Br)c3)CN(C)[C@@H]1Cc1cn(C)c3cccc2c13`: in test [1], the Potency result is “inactive”.

In the case of `Cc1ccc(-c2ncc(Cl)cc2-c2ccc(S(C)(=O)=O)cc2)cn1`, the Potency result in test [1] is “inactive”.

On to `C=C[C@@]1(C)CC(=O)[C@]2(O)[C@@]3(C)[C@@H](O)CCC(C)(C)[C@@H]3[C@H](O)[C@H](OC(C)=O)[C@@]2(C)O1`, for which, in test [1], the Potency entry is “inactive”.

Turning to `OC(C#CCN1CCCC1)(c1ccccc1)c1ccccc1`, the Potency entry in test [1] is “inactive”.

Consider `O=C(Oc1cccc2cccnc12)c1ccccc1`, for which the Potency result in test [1] was “inactive”.

As to `CN1CCN(C2=Nc3cc(F)ccc3Cc3ccccc32)CC1`, the Potency result in test [1] is “inactive”.

Consider `CC(=O)Nc1ccc(OCC(O)CNC(C)C)cc1` (stereo not given), for which the Potency result in test [1] is “inactive”.

`CCCCCCCC/C=C\CCCCCCCCN`: the Potency entry in test [1] was “inactive”.

For the origin of these results see PubChem BioAssay (NCATS).
